A number with no mark means an inactive call. For some of these results: Entries with a potency or affinity are not part of this list. Activity calls are given as the source filed them. Unless noted, how the calls were made is not given here.
Assays:
[1] = antimalarial activity against Dd2 strain (AID 2302;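 active means growth inhibition above 50% at the single 2 µM test dose, taken to imply half-maximal potency below 2 µM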;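 further: 0% = DMSO untreated growth and 100% = chloroquine plus artemisinin killed control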); conditions: P. falciparum Dd2 in RBCs, LDH growth readout, 72 h; at 2 µM; hits give high values
[2] = HepG2 cytotoxicity, primary screen, cytotoxicity control for P. falciparum antimalarial project, cell-based, ATP luminescence (AID 2303;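 active means inhibition above 50%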;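 further: 0% = DMSO wells and 100% = digitonin-killed cells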); conditions: HepG2 viability, 24-48 h, at 10 µM, hits give high values
[3] = target: L-lactate dehydrogenase (Plasmodium falciparum (isolate CDC / Honduras)) (UniProt Q27743); test: PfLDH activity inhibition – cell lysate, 3D7 strain, counter-screen for P. falciparum growth inhibition project (AID 2304);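 further: 0% = vehicle and 100% = reference inhibitor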; conditions: P. falciparum 3D7 crude extract, LDH APAD/NBT absorbance; at 2 µM; hits give high values
[4] = inhibition of 3D7 malaria parasite growth – strain 3D7 (AID 2306);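 further: 0% = DMSO wells and 100% = chloroquine plus artemisinin control wells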; conditions: P. falciparum 3D7 erythrocytic growth, LDH absorbance, 72 h; at 2 µM; hits give high values
[5] = target: Calcium-dependent protein kinase 1 (Plasmodium falciparum (isolate 3D7)) (UniProt P62344); test: PfCDPK1 kinase inhibitors, biochemical, TCAMS library (AID 1159585; cut-off not given, nearly all actives have IC50 up to about 0.98 µM;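 further: inhibitors leave more ATP so luminescence rises with inhibition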); conditions: recombinant PfCDPK1, Kinase-Glo ATP depletion luminescence
[6] = target: Plasmodium falciparum protein kinase 6 (PK6, PF3D7_1337100) (UniProt Q8IDW1); test: PfPK6 kinase inhibitors, biochemical, TCAMS library (AID 1159586); conditions: recombinant PfPK6, Kinase-Glo ATP depletion luminescence
[7] = target: Protein kinase 7 (PK7), Plasmodium falciparum 3D7 (PF3D7_0213400) (UniProt Q7YTF7); test: inhibition of Plasmodium PK7 catalytic activity – biochemical, TCAMS antimalarial set, Kinase-Glo luminescence (AID 1159587); conditions: recombinant PfPK7, Kinase-Glo ATP depletion luminescence
[8] = target: Calcium-dependent protein kinase 4 (Plasmodium falciparum (isolate 3D7)) (UniProt Q8IBS5); test: PfCDPK4 kinase inhibitors, biochemical, TCAMS library (AID 1159588; cut-off not given, nearly all actives have IC50 up to about 0.91 µM); conditions: recombinant PfCDPK4, Kinase-Glo ATP depletion luminescence
Calcium-dependent protein kinase 4 (Plasmodium falciparum (isolate 3D7)), sequence (Q8IBS5 whole entry, looked up): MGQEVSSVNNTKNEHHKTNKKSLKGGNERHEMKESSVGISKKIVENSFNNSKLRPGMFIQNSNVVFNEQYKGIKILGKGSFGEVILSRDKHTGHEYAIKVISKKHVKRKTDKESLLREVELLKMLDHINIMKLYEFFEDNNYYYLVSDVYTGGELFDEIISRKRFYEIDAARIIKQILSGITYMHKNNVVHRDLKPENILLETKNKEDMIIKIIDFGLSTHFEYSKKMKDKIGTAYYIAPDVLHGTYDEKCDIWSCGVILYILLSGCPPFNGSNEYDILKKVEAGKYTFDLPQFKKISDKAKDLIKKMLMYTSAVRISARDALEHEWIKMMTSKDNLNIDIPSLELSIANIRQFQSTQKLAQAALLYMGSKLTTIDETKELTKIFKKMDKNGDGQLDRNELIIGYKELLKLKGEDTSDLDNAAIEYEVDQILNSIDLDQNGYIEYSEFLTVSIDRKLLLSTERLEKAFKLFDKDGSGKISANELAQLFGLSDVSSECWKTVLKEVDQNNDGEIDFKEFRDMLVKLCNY

L-lactate dehydrogenase (Plasmodium falciparum (isolate CDC / Honduras)), sequence (Q27743 whole entry, looked up): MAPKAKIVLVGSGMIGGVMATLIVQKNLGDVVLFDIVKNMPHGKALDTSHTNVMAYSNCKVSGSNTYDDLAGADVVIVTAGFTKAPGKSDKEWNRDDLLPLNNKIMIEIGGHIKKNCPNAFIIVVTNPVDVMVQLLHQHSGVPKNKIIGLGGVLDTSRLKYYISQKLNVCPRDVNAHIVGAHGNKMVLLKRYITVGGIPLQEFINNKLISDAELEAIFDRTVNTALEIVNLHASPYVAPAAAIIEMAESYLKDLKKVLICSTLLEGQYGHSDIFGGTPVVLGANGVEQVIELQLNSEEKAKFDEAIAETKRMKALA
Plasmodium falciparum protein kinase 6 (PK6, PF3D7_1337100), sequence (Q8IDW1 1-305): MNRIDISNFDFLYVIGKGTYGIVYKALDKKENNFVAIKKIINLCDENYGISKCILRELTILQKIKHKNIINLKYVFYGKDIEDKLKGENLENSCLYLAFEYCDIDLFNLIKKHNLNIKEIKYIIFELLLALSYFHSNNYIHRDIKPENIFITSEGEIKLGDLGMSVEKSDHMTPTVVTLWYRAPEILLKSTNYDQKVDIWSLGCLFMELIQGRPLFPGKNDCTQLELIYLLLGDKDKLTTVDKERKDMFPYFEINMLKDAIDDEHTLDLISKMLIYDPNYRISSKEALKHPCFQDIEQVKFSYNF
Calcium-dependent protein kinase 1 (Plasmodium falciparum (isolate 3D7)), sequence (P62344 whole entry, looked up): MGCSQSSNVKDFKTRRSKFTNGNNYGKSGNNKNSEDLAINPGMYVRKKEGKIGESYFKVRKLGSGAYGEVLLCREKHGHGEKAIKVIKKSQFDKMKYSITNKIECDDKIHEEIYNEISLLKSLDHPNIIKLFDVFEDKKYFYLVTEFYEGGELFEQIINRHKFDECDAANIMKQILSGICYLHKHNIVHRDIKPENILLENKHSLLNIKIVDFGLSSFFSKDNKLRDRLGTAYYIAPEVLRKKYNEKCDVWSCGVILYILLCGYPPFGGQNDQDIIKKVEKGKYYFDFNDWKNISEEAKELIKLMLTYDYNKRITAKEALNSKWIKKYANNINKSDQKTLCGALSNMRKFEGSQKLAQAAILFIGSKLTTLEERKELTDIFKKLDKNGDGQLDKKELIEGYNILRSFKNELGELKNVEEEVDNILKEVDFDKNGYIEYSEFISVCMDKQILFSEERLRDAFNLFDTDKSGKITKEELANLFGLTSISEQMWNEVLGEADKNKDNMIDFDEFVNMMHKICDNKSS
Protein kinase 7 (PK7), Plasmodium falciparum 3D7 (PF3D7_0213400), sequence (Q7YTF7 1-343): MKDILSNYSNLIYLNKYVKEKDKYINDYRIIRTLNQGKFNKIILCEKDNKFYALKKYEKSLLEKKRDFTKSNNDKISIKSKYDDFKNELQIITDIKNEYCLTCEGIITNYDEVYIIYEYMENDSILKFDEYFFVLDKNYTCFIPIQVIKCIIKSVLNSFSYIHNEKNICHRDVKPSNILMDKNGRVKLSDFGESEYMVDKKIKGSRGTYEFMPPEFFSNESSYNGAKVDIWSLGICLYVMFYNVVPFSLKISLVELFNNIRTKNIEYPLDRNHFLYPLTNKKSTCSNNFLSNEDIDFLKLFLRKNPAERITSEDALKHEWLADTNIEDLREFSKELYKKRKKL

SMILES | growth inhibition [1] | inhibition [2] | inhibition [3] [%] | growth inhibition [4] | outcome [5] | outcome [6] | outcome [7] | outcome [8]
c1ccc(Oc2ccc(Nc3ccnc4cc(-c5ccc(CN6CCNCC6)o5)ccc34)cc2)nc1 | 99% (active) | 7% | -1 | 100% (active) | inactive | inactive | inactive | inactive
CS(=O)(=O)N1CC2(CCN(CCC(NC(=S)Nc3ccccc3)c3ccc(Cl)c(Cl)c3)CC2)c2ccccc21 (stereo not drawn) | 80% (active) | 24% | -1 | 98% (active) | inactive | inactive | inactive | inactive
O=S(=O)(c1cc(Cl)sc1Cl)N(CCC(O)(C(F)(F)F)C(F)(F)F)Cc1cccc(O)c1 | 97% (active) | -4% | 5 | 98% (active) | inactive | inactive | inactive | inactive
O=C(NCCN1CCCCC1)N1CCCN(c2ncnc3cc(-c4ccccc4)sc23)CC1 | 80% (active) | 2% | -1 | 89% (active) | inactive | inactive | inactive | inactive
Cc1ccc(N2C(N)=NC(N)=NC2(C)C)cc1Cl | 77% (active) | 66% (active) | -4 | 90% (active) | inactive | inactive | inactive | inactive
Cc1ccc2c(=O)cc(CCc3cccc(F)c3F)n(CC(=O)N(Cc3ccc(-c4ccc(C(F)(F)F)cc4)cc3)C3CCN(C)CC3)c2n1 | 76% (active) | 49% | 0 | 86% (active) | inactive | inactive | inactive | inactive
N#Cc1ccc(N2CCN(Cc3ccc(-c4ccc(-c5nc6ccc(C(F)(F)F)cc6[nH]5)s4)cc3)CC2)nc1 | 73% (active) | 13% | 4 | 100% (active) | inactive | inactive | inactive | inactive
COc1ccccc1NC(=O)Nc1ccc(-c2ccc(-c3nc4ccc(C(F)(F)F)cc4[nH]3)cc2)cc1 | 61% (active) | 52% (active) | 3 | 101% (active) | inactive | inactive | inactive | inactive
Cc1ccc(NC(=O)c2ccc3ncccc3c2)cc1OC1CCN(C(C)C)C1 (stereo not drawn) | 37% | 12% | 1 | 95% (active) | inactive | inactive | inactive | inactive
COc1c(C2CCN(CCCCNC(=O)c3ccc(-c4ccc(Cl)cc4)c(O)c3)CC2)ccc2c1CCCC2 | 99% (active) | 91% (active) | -5 | 102% (active) | inactive | inactive | inactive | inactive
CCc1ccccc1N1CCN(CCCCNC(=O)c2ccc(NC(=O)c3ccc(Cl)cc3)cc2)CC1 | 4% | 21% | -4 | 96% (active) | inactive | inactive | inactive | inactive
OCCN1CCN(C2Cc3ccc(F)cc3Sc3ccc(Cl)cc32)CC1 (stereo not drawn) | 26% | 56% (active) | 3 | 98% (active) | inactive | inactive | inactive | inactive
Cc1ccc(O)cc1Nc1ccnc2ccc(C(C)(C)C)cc12 | 100% (active) | 6% | 3 | 100% (active) | inactive | inactive | inactive | inactive
O=C(Cc1ccccc1)NC(c1ccccc1)c1ccc2cccnc2c1O (stereo not drawn) | 61% (active) | 49% | 3 | 89% (active) | inactive | inactive | inactive | inactive
Clc1ccc(Nc2nc(Nc3ccc(Cl)c(Cl)c3)nc(Sc3nc4ccccc4[nH]3)n2)cc1Cl | 100% (active) | 10% | 1 | 99% (active) | inactive | inactive | inactive | inactive
CCCCCCN1CCC(NCc2ccc(C)cc2)CC1 | 4% | 16% | -1 | 93% (active) | inactive | inactive | inactive | inactive
Fc1ccc(CNc2ncc(-c3ccsc3)c(-c3nccs3)n2)cc1 | 77% (active) | 7% | -2 | 94% (active) | inactive | inactive | inactive | inactive
CN(C)c1ccc(-c2csc(C(=O)NC3CCCCN(Cc4ccc(C(C)(C)C)cc4)C3)c2)cc1 (stereo not drawn) | 55% (active) | 17% | 4 | 84% (active) | inactive | inactive | inactive | inactive
O=C(NCCCN1CCC(N2CCCCC2)CC1)c1ccc(N2CCOc3ccccc32)s1 | 12% | 37% | 4 | 101% (active) | inactive | inactive | inactive | inactive
CCCCC(=O)Nc1nc2ccc([N+](=O)[O-])cc2s1 | 69% (active) | 9% | -5 | 91% (active) | inactive | inactive | inactive | inactive
Cc1cc(C(F)(F)F)cc(-n2ncc(-c3ccc(C(=O)NCc4ccccc4N)cc3)c2N)n1 | 89% (active) | 10% | 3 | 99% (active) | inactive | inactive | inactive | inactive

SMILES | growth inhibition [1] | inhibition [2] | inhibition [3] [%] | growth inhibition [4] | outcome [5] | outcome [6] | outcome [7] | outcome [8]
COc1cccc(-c2cnc(N)c(-c3nc4ccc(C(F)(F)F)cc4[nH]3)c2)c1 | 30% | 5% | -4 | 99% (active) | inactive | inactive | inactive | inactive
Cc1[nH]c(C)c(-c2ccc(OCc3cc(F)cc(F)c3)nc2)c(=O)c1Cl | 97% (active) | 20% | -6 | 97% (active) | inactive | inactive | inactive | inactive
Cc1cc(-c2cc(Cl)ccc2Cl)no1 | 97% (active) | 36% | -8 | 96% (active) | inactive | inactive | inactive | inactive
Cc1cc(NC(=O)c2cccs2)ccc1OC1CCN(Cc2ccc(C#N)cc2)C1 (stereo not drawn) | 61% (active) | 13% | -2 | 82% (active) | inactive | inactive | inactive | inactive
N#Cc1cccc(Nc2nccc(NCC(O)c3ccc(C(F)(F)F)cc3)n2)c1 (stereo not drawn) | 98% (active) | 23% | 4 | 102% (active) | inactive | inactive | inactive | inactive
Cc1sc2nc(CSc3ccccc3)nc(N3CCN(CC(=O)NC4CC4)CC3)c2c1C | 95% (active) | 2% | 1 | 96% (active) | inactive | inactive | inactive | inactive
COc1cc(C=CC(=O)N2CCC(CCN3CCC(c4c[nH]c5ccccc45)CC3)CC2)cc(OC)c1 | 23% | 39% | -5 | 92% (active) | inactive | inactive | inactive | inactive
CCCCN1CCN(c2cc(NS(=O)(=O)c3cccc(C(=O)Nc4ccc(C(F)(F)F)cc4)c3)ccc2OC)CC1 | 7% | 6% | 4 | 99% (active) | inactive | inactive | inactive | inactive
O=c1c(NCCCN(Cc2ccc(F)cc2)c2ccccn2)c(NCc2cccnc2)c1=O | 92% (active) | -2% | -2 | 101% (active) | inactive | inactive | inactive | inactive
Cc1ccc(NC(=O)c2ccc(Cl)c(Cl)c2)cc1-c1ccc(C(=O)Nc2ccncc2)cc1 | 79% (active) | 39% | -3 | 99% (active) | inactive | inactive | inactive | inactive
Cc1cc(N[C@@H](CC(C)C)C(=O)Nc2ccccc2)nc(NCCc2ccccc2)n1 | 87% (active) | -4% | -1 | 100% (active) | inactive | inactive | inactive | inactive
CCCc1cc(Cc2cnc(N)nc2N)ccc1OCCCCCC(=O)OCC | 1% | -11% | 0 | 97% (active) | inactive | inactive | inactive | inactive
CCN(CC)CCN(Cc1ccc(-c2ccc(C(F)(F)F)cc2)cc1)C(=O)Cn1c(CCc2cc(F)ccc2F)nc(=O)c2ccccc21 | 52% (active) | 42% | 4 | 98% (active) | inactive | inactive | inactive | inactive
Cc1cc(CN2CC[C@H](NC(=O)c3ccc(Cl)c(Cl)c3)C2)ccc1OCCCN(C)C | 35% | 41% | 0 | 99% (active) | inactive | inactive | inactive | inactive
Cc1cccc2[nH]c(-c3cccc(-c4cccc(NC(=O)C5CC(=O)Nc6ccccc65)c4)c3)nc12 (stereo not drawn) | 25% | 13% | 0 | 85% (active) | inactive | inactive | inactive | inactive
COc1ccc2nccc([C@@H](O)CN3CCC(NC(=O)/C=C/c4cccc(-c5ccccc5)c4)CC3)c2c1 | 83% (active) | 12% | -5 | 98% (active) | inactive | inactive | inactive | inactive
CC(=O)Nc1ccc(OCCCCN(Cc2ccccc2C(F)(F)F)c2ccc(C(F)(F)F)c(C#N)c2)c(Cl)c1 | 96% (active) | 14% | -1 | 96% (active) | inactive | inactive | inactive | inactive
CCc1nc2c(cnn2CC)c(NC2CCOCC2)c1CNC(=O)c1ccoc1C | 87% (active) | 6% | 2 | 97% (active) | inactive | inactive | inactive | inactive
CN(C)C1CCN(Cc2ccc(N3CCN(Cc4cccc5[nH]ccc45)CC3)nc2)CC1 | 17% | 11% | -2 | 80% (active) | inactive | inactive | inactive | inactive
CC[C@H](NC(=O)c1c(CCCN2CCN(c3ccccc3)CC2)c(-c2ccccc2)nc2cc(O)ccc12)c1ccccc1 | 97% (active) | 12% | 6 | 96% (active) | inactive | inactive | inactive | inactive

From PubChem BioAssay
